These results are taken from PubChem BioAssay (NCI).

Molecules are shown by their SMILES. About 83,000 compounds went through this panel and 20% of them were active in at least one assay; those are over-represented in the sample as a whole.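 The endpoint reported here, percent growth, reads 100 for growth as untreated, 0 for no net growth and -100 for all cells dead.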 Unmarked numbers belong to inactive results. Activity calls are given as the source filed them. The calls were made as follows: active = growth percent below 10; inactive = the rest.

Common to all, as to assay: NCI-60 one-dose screen, 48 h (100 = growth as untreated, 0 = no growth, -100 = all killed)
Common to all, as to settings: 10 µM unless noted

The test system of assay [1] is NCI-H23 lung.
Assay [2] relates to NCI-H226 lung.
In assay [3] the test system is NCI-H322M lung.
The subject of assay [4] is HOP-62 NSCLC.
Assay [5] concerns NCI-H460 lung.
The test system of assay [6] is HOP-92 NSCLC.
The test system of assay [7] is NCI-H522 lung.
In assay [8] the test system is A549/ATCC NSCLC.
Assay [9] relates to 786-0 renal.
Assay [10] relates to DU-145 prostate.
For assay [11], the system named is K-562 leukemia.
Assay [12] relates to MALME-3M melanoma.
For assay [13], the system named is MDA-MB-231 breast.
Assay [14] deals with RXF 393 renal.
The test system of assay [15] is SF-268 CNS.
The test system of assay [16] is SF-295 CNS.
Assay [17] has as its system SF-539 CNS.
Assay [18] has as its system UACC-257 melanoma.
In assay [19] the test system is M14 melanoma.

With `CCNCCNc1cc(-c2ccc(F)cc2)c(C#N)c2nc3ccccc3n12`, the growth in assay [1] was 77.8%; in assay [2], 93.1%; in [3], 66.3%; in assay [4] it was 75.6%; in [5], 3.07% (active); in [6], 52.1%. In addition, the growth in assay [7] is 64.3%; in assay [8] it was 46%; in assay [9], 57.9%; in [10], 46.4%; in assay [11], -19.1% (active); in assay [12] it was -60.1% (active). Further, the growth in assay [13] is 17.9%; in [14], 29.7%; in [15], 53.8%; in assay [16], 38.5%; in assay [17] it was -88.4% (active); in assay [18], -76.8% (active). Besides, in assay [19], the growth is -64.1% (active).
With `O=C(c1ccccc1)c1ccc(N2C(=O)C3C4c5ccccc5C(/C=C/C(=O)c5ccccn5)(c5ccccc54)C3C2=O)cc1` (configuration not stated), the growth in assay [1] is 14.2%; in assay [2] it was 12.7%; in assay [3], 74.9%; in assay [4] it was 24.3%; in [5], 6.4% (active); in assay [6] it was 55.6%. Besides, the growth in assay [7] was 30.6%; in assay [8], 44.3%; in assay [9], 2.11% (active); in [10] it was 21.4%; in [11] it was 15.9%; in [12], -18.2% (active). For the same molecule, the growth in assay [13] is -8.96% (active); in [14] it was -48.5% (active); in [15], 43.4%; in assay [16] it was 10.8%; in assay [17], -10.9% (active); in [18], 43.6%. In addition, in [19], the growth is 21.3%.
For the molecule `NC(N)=N/N=C/c1ccc(Br)cc1`, the growth in [1] is 56.4%; in assay [2] it was 72.1%; in assay [3], 98.6%; in [4] it was 10.2%; in assay [5] it was 14.3%; in assay [6], 49.3%. Besides, the growth in assay [7] was 40%; in assay [8], 34.6%; in [9] it was -38.3% (active); in [10] it was 80%; in [11] it was 4.4% (active); in [12] it was 45%. The growth was 38.1% in assay [13]; 70.8% in assay [14]; 62% in assay [15]; 48.3% in assay [16]; 62.2% in [17]; 58.6% in [18]. Moreover, in assay [19], the growth is 14.6%.
With `CN(C)c1ccc2cc(-c3ccc(Cl)c(Cl)c3)c(N)nc2c1`, the growth in assay [1] was 15.4%; in [2] it was 42.3%; in assay [3], 54.6%; in [4] it was 66.2%; in assay [5], 27.6%; in assay [6] it was 28%. Further, the growth in assay [7] was 22%; in assay [8], 32.9%; in assay [9], 55.4%; in assay [10] it was 56.2%; in assay [11] it was 12.1%; in assay [12] it was 29.8%. Besides, the growth in assay [13] is 63.1%; in assay [14] it was 63%; in assay [15], 50.1%; in assay [16], 11.9%; in assay [17] it was 48.5%; in [18] it was 21.3%. Moreover, in [19], the growth is 25.5%.
Consider `O=C(CC12CC3CC(CC(C3)C1)C2)NCCOCCOCCOCCNC(=O)c1cc2c(o1)C(=O)c1ccccc1C2=O`, for which the growth in [1] was -47.6% (active); in assay [2] it was -73.6% (active); in [3] it was -78.7% (active); in [4], -49.7% (active); in assay [5], -71.5% (active); in [6], 27.6%. The growth was -45.6% (active) in assay [7]; -41.2% (active) in assay [8]; -5.36% (active) in assay [9]; -95.6% (active) in [10]; 2.13% (active) in assay [11]; -96.3% (active) in assay [12]. Moreover, the growth in assay [13] is -0.382% (active); in assay [14] it was -51.3% (active); in [15], -3.17% (active); in assay [16], -90.1% (active); in assay [17], -90.4% (active); in [18] it was -80.7% (active). Moreover, the growth in [19] is -76.2% (active).
On to `C=C(C)[C@@H]1CC[C@]2(CO)CC[C@]3(C)[C@H](CC[C@@H]4[C@@]5(C)C=C(C#N)C(=O)C(C)(C)[C@@H]5CC[C@]43C)[C@@H]12`, for which the growth in assay [1] is 16.6%; in assay [2], 25.6%; in assay [3], 21.4%; in [4], 23.2%; in assay [5], -7.1% (active); in assay [6] it was 8.38% (active). Also, the growth is 24.1% in assay [7]; 12.6% in [8]; 14.8% in [9]; 18.9% in assay [10]; 7.75% (active) in [11]; 32.9% in assay [12]. Further, the growth was 15.9% in [13]; -61.2% (active) in [14]; 25.4% in assay [15]; -2.71% (active) in assay [16]; 20.5% in assay [17]; 4.1% (active) in assay [18]. Besides, the growth in assay [19] is 15.8%.
On to `Cc1cc(C(c2ccccc2)c2ccccc2)ccc1NS(=O)(=O)c1ccccc1`, for which the growth was 86.2% in assay [1]; 102% in assay [2]; 119% in assay [3]; 110% in assay [4]; 93.2% in [5]; 95.8% in [6]. Further, the growth was 83.7% in [7]; 87.9% in [8]; 102% in assay [9]; 102% in assay [10]; 65.1% in assay [11]; 130% in assay [12]. Moreover, the growth in assay [13] was 88.5%; in assay [14] it was 102%; in assay [15] it was 85.9%; in assay [16], 109%; in assay [17] it was 98.4%; in assay [18], 118%. In addition, in assay [19], the growth is 108%.
Regarding `C=CC(=O)Nc1cccc(C)c1Nc1cc(-c2cccnc2Cc2c(C)c(OC)cc(OC)c2C)ncn1`, the growth in [1] was 54.4%; in assay [2] it was 46.1%; in assay [3] it was 50.7%; in assay [4], -38% (active); in assay [5], 4.5% (active); in assay [6] it was 22.8%. The growth was -17.4% (active) in [7]; 8.38% (active) in assay [8]; 16% in [9]; 11.4% in assay [10]; -11.1% (active) in [11]; 66.1% in assay [12]. Further, the growth in [13] was 21.4%; in assay [14], -0.169% (active); in assay [15], 6.81% (active); in assay [16], 43%; in assay [17] it was 3.02% (active); in assay [18], 21.4%. Besides, the growth in [19] was 53.4%.
